Some compounds were tested as several samples or in several runs, with calls that do not always agree. Active and inactive are the calls of the source. The calls were made as follows: active = hit-call score of the fitted dose curve at least 0.9, where 1 is the maximum; inactive = score below 0.9.
Experiment: ATG_NF_kB_CIS: Attagene CIS-FACTORIAL HepG2 Assay for human Nuclear Factor Kappa B (NF-kB) (AID 2282991)
Settings: HepG2 Attagene cis-factorial NF-kB reporter mRNA; actives raise or lower the signal
Experimental: ATG_CIS is a cell-based, multiplexed-readout assay that uses HepG2, a human liver cell line, with measurements taken at 24 hours after chemical dosing in a 24-well plate.ATG_NF_kB_CIS is one of 52 assay component(s) measured or calculated from the ATG_CIS assay. It is designed to make measurements of mRNA induction, a form of inducible reporter, as detected with fluorescence intensity signals by Reverse transcription polymerase chain reaction (RT-PCR) and Capillary electrophoresis technology.Data from the assay component ATG_NF_kB_CIS was analyzed into 1 assay endpoint. This assay endpoint, ATG_NF_kB_CIS, was analyzed with bidirectional fitting relative to DMSO as the negative control and baseline of activity. Using a type of inducible reporter, measures of mRNA for gain or loss-of-signal activity can be used to understand the reporter gene at the transcription factor-level as they relate to the gene NFKB1. Furthermore, this assay endpoint can be referred to as a primary readout, because this assay has produced multiple assay endpoints where this one serves a reporter gene function. To generalize the intended target to other relatable targets, this assay endpoint is annotated to the dna binding intended target family, where the subfamily is NF-kappa B.
Human liver HepG2 cells are transiently transfected with multiple reporter transcription units (MRTUs) in 6-well plates using FuGene 6 reagent (Roche; 3 ml FuGene/1 mg DNA). The MRTU constructs are regulated by a cis-regulating element (promoter). […] A major difference between the CIS and TRANS system is that in CIS activities of endogenous TFs are measured, whereas the TRANS assay evaluates changes in activities of exogenous, chimeric NR-Gal4 proteins. […] At the end of 24 hour incubation, total RNA was isolated using TriZol reagent (Invitrogen). The isolated RNA is then reverse-transcribed using oligo(dT) primer and Mo-MLV reverse transcriptase (Invitrogen) with DNAse I (Ambion) treatment for 30 min. The one-tenth of the produced cDNA was amplified by PCR using Taq DNA polymerase (Invitrogen) and two reporter sequence-specific primers. The PCR products were fluorescently labeled by primer extension with 6-arboxyfluorescein (6-FAM) 5'-labeled reporter sequence-specific primer (2 min at 95 C, 20 s at 68 C and 10 min at 72 C) and these products were digested with 5U of HpaI (New England Biolabs) for 2h at 37 C. The fragments were purified using Qiaquick PCR columns (Qiagen), analyzed on an ABI 3130xL genetic analyzer (Applied Biosystems) with peak positions identified by using a set of X-rhodamine (ROX)-labeled MapMarker1000 molecular weight standards (BioVentures). The raw capillary electrophoresis data was processed using Attagraph software (Attagene).

| SMILES | outcome | AC50 |
| --- | --- | --- |
| CC(C)(OO)c1ccccc1 | inactive |  |
| COc1ccc(OC)c(C=O)c1 | inactive |  |
| CCOP(=S)(OCC)SCSP(=S)(OCC)OCC | inactive |  |
| CCCCP(CCCC)CCCC | inactive |  |
| Cc1cc(Cl)ccc1O[C@H](C)C(=O)O | inactive |  |
| CC(C)c1cccc(C(C)C)c1O | inactive |  |
| CCOP(=S)(OCC)SCCS(=O)(=O)CC | inactive |  |
| O=C(O)C(F)(F)C(F)(F)C(F)(F)C(F)(F)C(F)(F)C(F)(F)C(F)(F)C(F)(F)C(F)(F)C(F)(F)F | inactive | 95.5 µM (active) |
| Nc1ccc(N=Nc2ccc(-c3ccc(N=Nc4c(S(=O)(=O)O)cc5cc(S(=O)(=O)O)c(N=Nc6ccccc6)c(O)c5c4N)cc3)cc2)c(N)c1 | inactive |  |
| Clc1ccc(C2(Cn3cncn3)CC(Br)CO2)c(Cl)c1 (stereo not given) | inactive |  |
| CCOC(=O)CP(=O)(OCC)OCC | inactive |  |
| N#Cc1ccccn1 | inactive |  |
| CC1CN1P(=O)(N1CC1C)N1CC1C (stereo not given) | inactive |  |
| CCC[CH2][Sn]([Cl])([Cl])[Cl] | inactive |  |
| O=C(Nc1ccc2[nH]ccc2c1)c1cc2cc(F)ccc2n1Cc1cccc(F)c1 |  | 7.2 µM (active) |
| COC(=O)c1sccc1S(=O)(=O)NC(=O)Nc1nc(C)nc(OC)n1 | inactive |  |
| CC1(C)CCC(Cc2ccc(Cl)cc2)C1(O)Cn1cncn1 (stereo not given) | inactive |  |
| CC12CC1(C)C(=O)N(c1cc(Cl)cc(Cl)c1)C2=O (stereo not given) | inactive |  |
| COP(=O)(OC)OC | inactive |  |
| OCC(O)CCl (stereo not given) | inactive |  |

| SMILES | outcome | AC50 |
| --- | --- | --- |
| CNC | inactive |  |
| C=CC(=O)N(C)C | inactive |  |
| CCOC(=O)Nc1cccc(OC(=O)Nc2ccccc2)c1 | inactive |  |
| Cc1ccccc1N | inactive |  |
| C=CCc1ccc(OC)cc1 | inactive |  |
| O=C(O)Cc1ccccc1 | inactive |  |
| c1cc[c]([Hg][c]2ccccc2)cc1 | inactive |  |
| CCOP(=S)(OCC)Oc1nc(Cl)c(Cl)cc1Cl | inactive |  |
| Oc1c(I)cc(I)cc1I | inactive |  |
| COP(=S)(OC)Oc1cc(Cl)c(Cl)cc1Cl | inactive |  |
| CCOP(=O)(CN(CCO)CCO)OCC | inactive |  |
| C[C@H]1O[C@@H](O[C@H]2[C@@H](O)C[C@H](O[C@H]3[C@@H](O)C[C@H](O[C@H]4CC[C@@]5(C)[C@H](CC[C@@H]6[C@@H]5CC[C@]5(C)[C@@H](C7=CC(=O)OC7)CC[C@]65O)C4)O[C@@H]3C)O[C@@H]2C)C[C@H](O)[C@@H]1O | inactive |  |
| Clc1nc(Cl)nc(Cl)n1 | inactive |  |
| CCNc1nc(NC(C)(C)C)nc(SC)n1 | inactive |  |
| CC(C)(C)c1cc(O)ccc1O | inactive |  |
| CCOP(OCC)OCC | inactive |  |
| C(=NC1CCCCC1)=NC1CCCCC1 | inactive |  |
| C[C@@H](Oc1ccc(Cl)cc1Cl)C(=O)O | inactive |  |
| CC(C)c1ccc(CO)cc1 | inactive |  |

Source: PubChem BioAssay (EPA / NIEHS)
